Compound activity from PubChem BioAssay.
Compounds with a hit are over-represented: about 3.5% of the library has one in this group of screens.
UGM FP inh – M. tuberculosis UGM enzyme inhibitors, primary screen, biochemical, fluorescence polarization, single point; UDP-galactopyranose mutase (Mycobacterium tuberculosis (strain ATCC 25618 / H37Rv)), …; purified UGM, fluorescence polarization probe displacement; inhibition, % at 10 µM; 320,000 compounds, 0.06% hits; AID 504406, 2011; in the data active means inhibition above about 10%, passing the limit was not always enough; inconclusive means no clear call, values can overlap the other calls
Rv3671c inh – Rv3671c serine protease inhibitors, primary screen, biochemical, fluorescence polarization, M. tuberculosis H37Rv; P9WHR9; inhibition, % at 5.96 µM; 320,000 compounds, 0.048% hits; in the data active means inhibition above about 38%;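 further: extracellular domain of Rv3671c used as enzyme; 0% = enzyme with DMSO and 100% = no enzyme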
Target sequence (P9WHR9 whole entry, looked up, the tested form may be a part): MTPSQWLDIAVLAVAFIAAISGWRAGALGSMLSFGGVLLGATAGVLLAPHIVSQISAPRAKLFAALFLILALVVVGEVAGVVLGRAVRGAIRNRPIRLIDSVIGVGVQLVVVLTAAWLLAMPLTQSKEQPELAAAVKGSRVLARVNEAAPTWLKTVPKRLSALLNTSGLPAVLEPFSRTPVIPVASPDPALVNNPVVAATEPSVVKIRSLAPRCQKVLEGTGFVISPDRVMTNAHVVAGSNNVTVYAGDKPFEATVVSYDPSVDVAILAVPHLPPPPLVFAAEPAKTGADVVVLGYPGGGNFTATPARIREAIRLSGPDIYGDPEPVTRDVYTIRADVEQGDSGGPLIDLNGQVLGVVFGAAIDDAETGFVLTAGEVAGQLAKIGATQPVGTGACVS
Mtb hypoxia inh – PubChem AID 1159583; M. tuberculosis hypoxia-regulated fluorescent reporter, fluorescence; fluorescence inhibition, % (concentration not given with the values); 300,000 compounds, 0.1% hits; in the data active means fluorescence inhibition mostly above about 23%, no sharp cut-off; inactive means mostly below about 17%
GDH-TPI inh – GDH-TPI coupling enzyme inhibitors, primary screen, artefact control for M. tuberculosis FBA inhibitor project, biochemical, absorbance, full deck. 360,000 compounds, 1.2% hits. inhibition, % at 4.8 µM. AID 588335, 2011. GDH-TPI coupled enzyme counterscreen, NADH absorbance; in the data active means inhibition above about 30%;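 further: 0% = DMSO wells and 100% = wells lacking the enzyme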
Mtb FBA inh – Mtb FBA enzyme inhibitors, primary screen, biochemical, fluorescence, strain H37Rv. Fructose-bisphosphate aldolase (Mycobacterium tuberculosis (strain ATCC 25618 / H37Rv)), …. purified M. tuberculosis FBA, fluorescence read-out. inhibition, % at 1 µM. 360,000 compounds, 2.3% hits. AID 588726, 2011; in the data active means inhibition above about 27%;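 further: 0% = vehicle and 100% = reference inhibitor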
FadD28 binding – inhibitors of FadD28 bisubstrate probe binding, primary screen, biochemical, fluorescence polarization, single point; inhibition, % at 12.5 µM; 360,000 compounds, 0.22% hits; AID 588549, 2011; in the data active means inhibition above about 8.5%, passing the limit was not always enough; inconclusive means no clear call, values can overlap the other calls
* = called active by the depositor; ? = inconclusive; · = no result shown; + = active, no number.

SMILES	UGM FP inh	Rv3671c inh	Mtb hypoxia inh	GDH-TPI inh	Mtb FBA inh	FadD28 binding
Cc1ccc(N2CCN(N=CC3=C(N4CCOCC4)/C(=C\c4ccccc4)CC3)CC2)cc1	·	·	12.5	·	·	·
CC(=NOC(=O)C1CC1)C1CC1c1ccc(F)cc1 (configuration not stated)	·	·	7.5	·	·	·
CCCCNc1c(-c2ccc(SC(C)CC)cc2)nc2cnccn12 (configuration not stated)	3.3	-2.1	·	19.4	39.9*	-3.2
Cc1ccc(C2=NC(=O)/C(=C/c3cc(O)c(O)c(Br)c3)S2)cc1	·	·	19.5	9.3	-0.7	8.2*
C#CCNC(=O)C1=CC(C2CCCCC2)C(CCCO)C(OCC)O1 (configuration not stated)	·	·	3.5	·	·	·
COc1cc(CCC(=O)OCC(=O)NCC2CCCCC2)cc(OC)c1OC	0.4	-1.7	6.5	0.0	0.7	-0.4
CC(=O)c1cccc(NC(=O)c2ccc([N+](=O)[O-])o2)c1	0.8	-2.2	25.2	45.6*	0.2	0.8
O=C(c1ccccc1)c1ccc(N2CCCC2)cc1	-2.0	9.1	6.4	13.3	3.1	-0.6
CCOC(=O)N1CCN(C(=O)CCSc2ccccc2)CC1	0.3	7.4	4.6	-2.4	123.4*	-1.0
CC(C)NC(=O)c1cc2c(=O)n3ccccc3nc2s1	-1.0	4.2	4.3	-12.5	-3.3	0.8
O=C(Cc1ccccc1)NN1C(=O)/C(=C/c2ccc(C(=O)O)cc2)SC1=S	4.1	1.0	17.7	12.6	-2.0	-0.4
Cn1cccc1CC(=O)NN=Cc1ccc(C(C)(C)C)cc1	·	·	-5.4	·	·	·
COc1ccc(NC(=O)Nc2ccc3c(c2)C(=O)N([C@H](C)CO)C[C@H](C)[C@@H](CN(C)S(=O)(=O)c2ccc(OC)cc2)O3)cc1	0.7	3.0	3.2	5.8	3.1	9.4*
Nc1nonc1-n1nnc(C(=O)NN=Cc2cccc(F)c2)c1-c1ccccc1	·	·	0.5	·	·	·
COc1ccc(/C=N/NC(=S)Nc2cc(S(=O)(=O)N3CCOCC3)ccc2N2CCOCC2)cc1O	-0.9	-0.6	·	42.1*	-0.2	-6.3
CCn1nc([N+](=O)[O-])c(C(C#N)c2nc3cc(C(F)(F)F)ccc3s2)c(Cl)c1=O (configuration not stated)	2.7	22.5	15.6	19.8	-4.5	45.4*
COc1cc(C=NNC(=O)CCC(=O)Nc2ccc(C)cc2)ccc1O	·	·	3.7	·	·	·
CCn1c(SCC(=O)NN=Cc2c[nH]c3ccccc23)nnc1-c1ccc(Cl)cc1	·	·	14.8	·	·	·
C=CC(C)(C)c1c2occc2c(O)c2ccc(=O)oc12	·	1.4	·	9.7	-0.3	14.2*
COc1ccc(/C=C/C(=O)Nc2cccc(S(=O)(=O)NC3=NCCCCC3)c2)cc1	-1.0	-8.7	1.9	50.6*	5.7	-0.3
O=C1/C(=C/c2cccnc2)Oc2cc(OS(=O)(=O)c3ccccc3)ccc21	0.1	-0.3	1.1	46.4*	4.1	0.9
Cc1ccc(OCC(=O)NN=C/C=C/c2ccco2)cc1C	·	·	0.6	·	·	·
CC(=O)Oc1ccc2cc(-c3nc4ccccc4n3C)c(=O)oc2c1	0.0	-3.2	1.3	29.8	+	-2.4
O=C(COC(=O)Cc1cccs1)NCC(=O)Nc1ccc(F)cc1	2.7	0.7	33.4*	8.2	0.2	-1.4
Cn1c(C(=O)N2COCC2(C)C)cc2c(=O)n3ccccc3nc21	-0.2	6.0	8.2	-4.3	+	-0.1
SMILES	UGM FP inh	Rv3671c inh	Mtb hypoxia inh	GDH-TPI inh	Mtb FBA inh	FadD28 binding
Cc1cc(OCC(=O)NCc2ccccn2)c2c(C)c(C)c(=O)oc2c1	0.4	-5.5	5.8	21.6	119.8*	-0.5
CC(C)(C)C1COC(=O)C(NC(=O)OCC2c3ccccc3-c3ccccc32)CC=CCC(CC(=O)N(CCO)Cc2ccccc2)C(=O)N1 (configuration not stated)	·	·	2.3	·	·	·
CCCc1cc(=O)oc2c3c(cc(OCC(=O)NCc4ccncc4)c12)OC(C)(C)CC3	3.9	-6.2	·	25.5	+	-2.7
COc1ccc(CC(C)=NNC(=O)c2ccc(C)cc2C)cc1	·	·	5.3	·	·	·
COc1cc2cc(Oc3ccc4ccc(=O)oc4c3)c(=O)oc2cc1O[C@@H]1O[C@H](CO)[C@@H](O)[C@H](O)[C@H]1O	-2.6	0.2	·	19.0	16.2	?
NC(Cc1ccc([N+](=O)[O-])cc1)=NOC(=O)c1ccc(Br)cc1	·	·	9.2	·	·	·
CCOC(=O)C(C)N1N=C(/C=C/c2ccc(OC)cc2)CCC1=O (configuration not stated)	-0.4	5.2	·	41.8*	0.6	-0.9
CCOc1ccccc1C=NNc1cc(C)nc2ccc(C)cc12	·	·	8.9	·	·	·
CCN(CC)c1ccc(/C=N/NC(=O)c2cccc(N3CCCC3=O)c2)cc1	2.7	3.7	·	31.0*	-1.5	1.8
Cc1ccc(-c2nnc(Nc3ccc(CC(N)=O)cc3)c3ccccc23)cc1S(=O)(=O)NCC1CCCO1 (configuration not stated)	-0.9	9.8	-3.9	32.3*	3.6	-0.8
COCCNC(=O)C1CC1C(NP(=O)(c1ccccc1)c1ccccc1)c1ccccc1 (configuration not stated)	·	·	2.6	·	·	·
O=C1NC(=S)N(c2ccccc2)C(=O)/C1=C/c1ccco1	-3.5	-63.3	·	-4.3	-2.0	11.5*
COc1cc(OC)c2c(-c3cccc(-c4cccc(C)c4)c3)cc(=O)oc2c1	·	·	6.1	26.4	4.3	0.7
COCCCNC(=O)c1c(N)n(/N=C/c2ccccn2)c2nc3ccccc3nc12	·	·	·	8.3	-2.9	-2.4
CCn1cc(/C=C(\NC(=O)c2ccccc2)C(=O)NCCCn2ccnc2)c2ccccc21	·	·	·	45.1*	-0.5	-2.8
CCOC(=O)C(=NNc1cccc(C(F)(F)F)c1)N1CCOCC1	·	·	7.5	·	·	·
CS(=O)(=O)c1ccc2nc(NC(=O)c3ccc(Cn4cc(Br)cn4)o3)sc2c1	1.9	-11.5	-0.4	31.3*	17.9	-4.9
Cc1ccc(-c2cn3cccnc3n2)cc1NC(=O)c1ccc(Br)o1	0.9	-0.1	22.5	41.1*	+	-0.3
CCN(CC)CCCNc1oc(/C=C/c2ccccc2)nc1C#N	1.2	2.9	0.3	28.0	+	0.1
O=C(Cc1n[nH]c(=O)[nH]c1=O)NN=Cc1cccc(Cl)c1	·	·	13.1	·	·	·
O=C(O)c1ccccc1C=Nn1c(C2CCCCC2)n[nH]c1=S	·	·	13.0	·	·	·
C/C(=N\NC(=O)c1ccc(N/N=C(\C)c2ccc(O)cc2)cc1)c1ccc(O)cc1	0.9	5.1	·	46.1*	2.3	-1.5
CCOc1cc(C=NNC(N)=O)cc(Br)c1OCc1ccccc1F	·	·	13.5	·	·	·
